# Results from PubChem BioAssay.
# The source made the active and inactive calls. Unless noted, no rule for the calls is given here.
# Legend:
# [1] = compound effects on lung adenocarcinoma cell viability – A549, calcein-AM fluorescence, 48 h, basal, profiling panel (AID 1162); conditions: higher = more signal; also: test concentration not given here
# [2] = compound effects on differentiated 3T3-L1 adipocyte viability – cell-based, 3T3-L1 adipocytes, calcein-AM fluorescence, 48 h, basal, profiling panel (AID 1163); conditions: 3T3-L1 adipocytes viability, higher = more signal; also: test concentration not given here
# [3] = compound effects on hepatocellular carcinoma cell viability – HepG2, calcein-AM fluorescence, 48 h, basal, profiling panel (AID 1164); conditions: higher = more signal; also: test concentration not given here
# [4] = compound effects on multiple myeloma cell viability – MM1S, calcein-AM fluorescence, 48 h, basal, profiling panel (AID 1165); conditions: higher = more signal; also: test concentration not given here
# [5] = calcein-AM signal in unstimulated myeloma cells – cell-based, calcein-AM fluorescence, 48 h, PK04 Diversity Set, profiling panel (AID 1166); conditions: RPMI8226 myeloma viability, higher = more signal;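 also: cells grown under basal conditions without added stimulus; test concentration not given here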
# [6] = JC-1 mitochondrial signal, unstimulated HepG2 cells – cell-based, JC-1 fluorescence, 24 h, 100 nL compound, profiling panel (AID 1167); conditions: HepG2 mitochondrial potential, higher = more signal; also: test concentration not given here
# [7] = JC-1 mitochondrial signal, unstimulated adipocytes – cell-based, JC-1 fluorescence, 3T3-L1 adipocytes, 24 h, 100 nL compound, profiling panel (AID 1168); conditions: JC-1 mitochondrial fluorescence, higher = more signal, called active from +8 up or from −8 down; also: test concentration not given here
# [8] = JC-1 mitochondrial signal, unstimulated myeloma cells – cell-based, JC-1 fluorescence, RPMI8226, 24 h, 100 nL compound, profiling panel (AID 1169); conditions: JC-1 mitochondrial potential fluorescence, higher = more signal; also: test concentration not given here
# [9] = JC-1 mitochondrial signal, unstimulated MM1S myeloma – cell-based, JC-1 fluorescence, 24 h, 100 nL compound, profiling panel (AID 1170); conditions: MM1S mitochondrial potential, higher = more signal; also: test concentration not given here
# [10] = resazurin metabolic signal in A549 cells – cell-based, resazurin fluorescence, 24 h, PK04 Diversity Set, profiling panel (AID 1171); conditions: A549 viability, higher = more signal, called active from +8 up or from −8 down; also: test concentration not given here
# [11] = resazurin metabolic signal in HepG2 cells – cell-based, resazurin fluorescence, 24 h, PK04 Diversity Set, profiling panel (AID 1172); conditions: HepG2 viability, higher = more signal; also: test concentration not given here
# [12] = budding yeast growth changes without added modifier – OD600, strain BY4716, 24 h, basal condition, primary screen (AID 1173); conditions: S. cerevisiae BY4716 growth, OD600, 24 h; higher = more signal, called active from +8 up or from −8 down
# [13] = viability profiling in MM1S myeloma cells – cell-based, resazurin fluorescence, basal, 24 h, PK04 Diversity Set, profiling panel (AID 1174); conditions: higher = more signal, called active from +8 up or from −8 down; also: test concentration not given here
# [14] = target: Dihydroorotate dehydrogenase (quinone), mitochondrial (Plasmodium falciparum (isolate 3D7)) (UniProt Q08210); test: inhibition of P. falciparum DHODH – biochemical, C-terminal His tag, absorbance 600 nm, primary screen (AID 1175); conditions: PfDHODH enzyme, DCIP absorbance 600 nm; higher = more signal, called active from +8 up or from −8 down;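 also: recombinant parasite enzyme with a five histidine tag at its C terminus; test concentration not given here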
# Dihydroorotate dehydrogenase (quinone), mitochondrial (Plasmodium falciparum (isolate 3D7)), sequence (Q08210 whole entry, looked up): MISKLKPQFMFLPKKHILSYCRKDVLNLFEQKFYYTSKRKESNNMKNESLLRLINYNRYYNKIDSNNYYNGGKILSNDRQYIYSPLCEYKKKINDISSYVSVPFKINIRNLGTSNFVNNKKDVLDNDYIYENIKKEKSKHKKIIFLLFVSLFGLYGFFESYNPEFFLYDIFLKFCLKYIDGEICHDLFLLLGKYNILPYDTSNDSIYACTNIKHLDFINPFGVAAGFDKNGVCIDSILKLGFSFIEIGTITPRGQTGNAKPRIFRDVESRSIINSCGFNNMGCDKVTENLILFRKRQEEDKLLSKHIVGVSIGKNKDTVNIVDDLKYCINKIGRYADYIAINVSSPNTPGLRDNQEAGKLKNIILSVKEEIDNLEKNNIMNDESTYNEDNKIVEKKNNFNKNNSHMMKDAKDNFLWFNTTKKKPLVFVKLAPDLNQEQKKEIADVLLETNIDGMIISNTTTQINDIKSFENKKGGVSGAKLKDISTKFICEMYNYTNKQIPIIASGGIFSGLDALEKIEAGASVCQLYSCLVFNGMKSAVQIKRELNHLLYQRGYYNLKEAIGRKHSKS
# [15] = inhibition of PAO1 biofilm formation – strain PAO1, LB-PBS medium, absorbance 600 nm, primary screen (AID 1176); also: test concentration not given here; conditions: P. aeruginosa PAO1 growth/biofilm, A600, 12 h; higher = more signal
# [16] = growth modulation of vineyard yeast isolate – strain RM11-1a, OD600, basal, 24 h, primary screen (AID 1177);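 also: cultures grown under basal conditions with no added stressor; test concentration not given here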; conditions: S. cerevisiae RM11-1a growth, OD600, 24 h; higher = more signal, called active from +8 up or from −8 down
# [17] = growth of efflux-deficient E. coli DRC39 – strain DRC39, OD650, 24 h, E. coli filamentation inducers, primary screen (AID 1178);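 also: growth measured as culture turbidity by optical density at 650 nm; test concentration not given here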; conditions: E. coli DRC39 acrAB, higher = more signal, called active from +8 up or from −8 down
# [18] = growth of efflux-deficient E. coli DRC39 – strain DRC39, OD650, 48 h, E. coli filamentation inducers, primary screen (AID 1179);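 also: screen aims at cell division blockers that make cells filament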; conditions: E. coli DRC39 delta-acrAB growth, higher = more signal, called active from +8 up or from −8 down
# [19] = viability profiling in RPMI8226 myeloma cells – cell-based, resazurin fluorescence, basal, 24 h, PK04 Diversity Set, profiling panel (AID 1180); conditions: higher = more signal;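 also: RPMI8826 multiple myeloma cell line at 5000 cells per well; test concentration not given here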
# [20] = target: E3 ubiquitin-protein ligase XIAP (Homo sapiens) (UniProt P98170); test: small molecules binding XIAP protein – biophysical, small-molecule microarray, fluorescence 635 nm, primary screen (AID 1181); conditions: higher = more signal;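 also: score merges 667 nm emission and signal to noise over triplicate slides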
# E3 ubiquitin-protein ligase XIAP (Homo sapiens), sequence (P98170 whole entry, looked up): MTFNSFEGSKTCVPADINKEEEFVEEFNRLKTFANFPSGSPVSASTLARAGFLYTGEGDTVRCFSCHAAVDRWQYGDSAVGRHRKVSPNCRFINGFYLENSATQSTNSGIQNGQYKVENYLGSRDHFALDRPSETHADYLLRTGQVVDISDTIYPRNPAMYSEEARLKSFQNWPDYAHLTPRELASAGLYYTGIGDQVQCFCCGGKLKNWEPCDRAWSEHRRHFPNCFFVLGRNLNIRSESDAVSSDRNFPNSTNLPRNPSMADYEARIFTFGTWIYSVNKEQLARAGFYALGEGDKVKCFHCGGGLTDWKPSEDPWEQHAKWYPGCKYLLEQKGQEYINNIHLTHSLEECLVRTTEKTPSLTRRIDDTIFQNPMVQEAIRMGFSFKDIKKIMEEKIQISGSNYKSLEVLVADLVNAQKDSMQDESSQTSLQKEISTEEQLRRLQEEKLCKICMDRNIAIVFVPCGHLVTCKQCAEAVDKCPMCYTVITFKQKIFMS
SMILES,z-score [1],z-score [2],z-score [3],z-score [4],z-score [5],z-score [6],z-score [7],z-score [8],z-score [9],z-score [10],z-score [11],z-score [12],z-score [13],composite z-score [14],z-score [15],z-score [16],z-score [17],z-score [18],z-score [19],composite z-score [20]
CC(=O)NCCCC[C@@H]1NC(=O)[C@H]2C[C@@H](C(=O)NCCCCCN)[C@@H](c3ccc(O)cc3)N2C1=O,-0.754,0.311,-0.926,-0.0917,-0.556,-0.659,-0.34 (inactive),0.135,0.353,-0.0632 (inactive),-0.508,1.26 (inactive),-0.336 (inactive),0.538 (inactive),-0.13 (inactive),1.08 (inactive),-0.496 (inactive),-0.696 (inactive),-0.121,-0.224
Cc1ccc(S(=O)(=O)N2[C@@H](c3ccccc3)C(C(=O)O)=CC[C@H]2c2ccc(F)cc2)cc1,-0.996,0.31,-0.73,0.102,-0.296,-0.699,0.2 (inactive),0.597,-1.09,0.649 (inactive),0.0445,-0.93 (inactive),-0.3 (inactive),-0.667 (inactive),0.244 (inactive),-0.069 (inactive),-0.0944 (inactive),0.0973 (inactive),-0.858,0.142
C=CC[C@H](O)c1ccc(O)c(F)c1,-0.402,0.329,-0.821,-0.229,-0.426,-0.737,0.083 (inactive),-0.153,0.384,-0.396 (inactive),-0.632,-2.36 (inactive),-0.711 (inactive),-0.0056 (inactive),0.131 (inactive),-0.498 (inactive),0.117 (inactive),0.0282 (inactive),-0.0926,-0.0088
CCOC(=O)C[C@H]1[C@H](OC(=O)c2ccc(-c3ccccc3)cc2)[C@@H](NC(=O)C2CCCCC2)c2cc(OCCCO)ccc2N1C(=O)Cc1ccc(OC)cc1,-0.869,0.0396,-0.216,-0.581,-0.938,0.801,-0.199 (inactive),0.823,0.488,-0.0129 (inactive),-0.0995,0.857 (inactive),-0.456 (inactive),-0.175 (inactive),0.55 (inactive),-0.442 (inactive),0.0009 (inactive),0.0016 (inactive),-0.131,-0.144
